Compound activity as filed in PubChem.
CHX counter: counter-screen for Shiga toxin inhibitors: cycloheximide protein synthesis inhibition; hit rate 12% among 300,000; AID 2314; max response, %; cell reporter, cycloheximide protein synthesis inhibition counterscreen; in the data active = max response mostly above about 13%, no sharp cut-off; inactive = mostly below about 14%; note: read at 38.3 µM for the half of the compounds with a filed dose
LmPK inhibitor: LmPK (Leishmania mexicana) enzyme inhibition. Q27686. purified LmPK, Kinase-Glo ATP luminescence, 1 h. Potency, µM (top dose mostly 57.5 µM), usual class: inhibitors. hit rate 0.37% among 290,000. AID 1721
Target sequence (Q27686 whole entry, looked up): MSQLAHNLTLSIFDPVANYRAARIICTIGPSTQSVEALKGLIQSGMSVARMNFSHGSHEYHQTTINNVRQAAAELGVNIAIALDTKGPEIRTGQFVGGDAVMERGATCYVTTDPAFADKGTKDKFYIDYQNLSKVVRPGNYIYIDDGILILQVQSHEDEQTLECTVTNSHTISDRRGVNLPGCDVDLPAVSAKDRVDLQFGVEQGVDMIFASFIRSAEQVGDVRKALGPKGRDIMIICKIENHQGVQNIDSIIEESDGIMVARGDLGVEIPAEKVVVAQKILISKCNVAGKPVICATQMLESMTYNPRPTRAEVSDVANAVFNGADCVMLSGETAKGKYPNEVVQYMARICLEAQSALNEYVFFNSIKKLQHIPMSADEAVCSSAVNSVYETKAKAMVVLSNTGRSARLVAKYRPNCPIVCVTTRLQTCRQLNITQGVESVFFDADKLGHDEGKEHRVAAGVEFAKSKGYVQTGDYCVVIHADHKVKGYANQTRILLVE
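Pyruvate kinase activity monitored as ATP production (luciferase luminescence). Conditions: 0.1 nM enzyme, 0.5 mM PEP, 0.1 mM ADP, 1 h, RT; normalized against uninhibited and no-enzyme wells.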
FBPA Giardia inh: blocks Giardia fructose-bisphosphate aldolase activity; AID 2451; purified Giardia FBPA; hit rate 0.71% among 290,000; Potency, µM (top dose mostly 59.6 µM), most hits filed as inhibitors; A8B2U2; note: nearly all actives have a fitted effect of over 55% in size
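40 nM FBPA preincubated 10 min at RT with compound (up to 57.5 uM final), then substrate plus GAPDH/TPI/NAD/arsenate coupling and diaphorase/resazurin added. Fluorescence read after 20 min at RT, 525/598 nm.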
NS1 inh: influenza NS1 inhibition; AID 2326; Potency, µM (top dose mostly 46.1 µM); hit rate 0.4% among 270,000; calls by dose curve; note: actives are rising curves; nearly all actives have a fitted effect of over 50% in size
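OD600 was taken as the measure of yeast growth restored by compound in an NS1-expressing S. cerevisiae strain. Cells had been washed out of glucose medium and diluted 1:100 into galactose -URA medium, pH 6.0.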
Shiga inhibitor: Shiga toxin inhibition. inhibition, % at 38.7 µM. Vero cells, Shiga toxin protein synthesis inhibition reporter. hit rate 9.2% among 290,000; in the data active = inhibition mostly above about 28%, no sharp cut-off; inactive = mostly below about 43%
A number is an active result; i = inactive; ? = inconclusive; nt = no result shown; + = active, no number; [ ] = dose if it differs, or a comment. Only some compounds are listed: those with a hit (about 14% of all), similar ones and a draw of the others. Unless noted, calls come from the whole dose curve; as a rule, active = well fitted curve in the direction sought with a large enough effect; inconclusive = small, poorly fitted or top-dose-only effect, or another doubt; inactive = no such curve, though single readings can be large; an effect the other way counts as inactive or inconclusive.

SMILES | CHX counter | LmPK inhibitor | FBPA Giardia inh | NS1 inh | Shiga inhibitor
COc1ccc2nc(NC(C)=O)sc2c1 | 42 | i | i | i | 82
COc1ccc(Cl)cc1-c1nc(-c2ccc(Br)o2)no1 | i | i | i | i | i
O=C(CSc1cccs1)Nc1ccc2ccccc2c1 | 46 | i | i | i | 125
O=C(c1cccc(F)c1)N1CCC2(CCCN(c3ccccn3)C2)CC1 | nt | nt | i | nt | nt
Cc1ccccc1Nc1nc(N)nc(CSCc2c(C)noc2C)n1 | i | i | i | i | i
CCOC(=O)C1CCCN(C(=O)c2cc3cc(OC)c(OC)cc3[nH]2)C1 (stereo unspecified) | i | i | i | i | i
Cc1cc(N2CCCC2)ccc1/C=C1/C(=O)N(C)C(=S)N1C | i | i | i | i | i
O=C(Nc1ccc(N2CCCC2)cc1)c1cccc(F)c1 | 54 | ? | i | i | 145
CCCOc1cccc(OCCSc2nc(C)cc(=O)[nH]2)c1 | 46.0 | i | i | i | i
Cc1ccc(C2=NN(C(=O)CCl)C(c3cccs3)C2)o1 (stereo unspecified) | 23 | i | i | i | i
CNC(=O)/C(C#N)=C/c1ccc(OCCOc2ccccc2)cc1 | 10.5 | i | i | i | i
CCOc1nc(-c2ccccc2)ccc1-c1noc(-c2cccnc2)n1 | nt | nt | nt | i | nt
CN1CCN(C(=O)c2cc(-c3ccc(O)cc3)on2)CC1 | nt | nt | nt | i | nt
Cc1ccccc1N(CC(=O)NC1CCCCC1)C(=O)CCCC(=O)Nc1ccccn1 | i | i | i | i | i
COCCNC(=O)C1(C(F)(F)F)C/C(=C\Cc2ccccc2)CCCO1 (stereo unspecified) | i | nt | i | nt | i
O=[N+]([O-])c1ccc2c(c1)nc1n2CCSC1 | i | i | i | i | i
Oc1ccc(N=Nc2ccc3c(c2)OCCO3)c2cccnc12 | 44 | i | i | nt | 135
O=c1c2ccccc2nc(SCc2cn3ccsc3n2)n1-c1ccccc1 | i | i | i | i | i
Cc1ccc(O)c(NC(=O)c2noc(C(C)C)c2[N+](=O)[O-])c1 | 42 | i | i | nt | i
Cc1c(C(=O)O)c(C(=O)O)c2n1CCS2 | i | i | i | i | i
CC(=O)Nc1ccc(Oc2ccc3nc(C)[nH]c3c2)cc1 | i | i | i | i | i
COc1ccc(NC(C)=O)cc1NC(=O)CSc1nnc(-c2ccccc2)n1N | i | i | i | i | 60
CN(C)c1ccc(-c2cncnc2NCc2ccccc2)cc1 | nt | nt | i | nt | nt
Cc1ccccc1Nc1nc(N)nc(COC(=O)c2ccc(O)cc2)n1 | 20.4 | i | i | i | i
CC(C)C[C@H](NC(=O)[C@H](CC(C)C)NC(=O)[C@H](Cc1ccccc1)NC(=O)[C@@H](N)CO)C(=O)N[C@@H](CCCNC(=N)N)C(=O)N[C@@H](CC(N)=O)C(=O)N1CCC[C@H]1C(=O)N[C@@H](CC(N)=O)C(=O)N[C@@H](CC(=O)O)C(=O)N[C@@H](CCCCN)C(=O)N[C@@H](Cc1ccc(O)cc1)C(=O)N[C@@H](CCC(=O)O)C(=O)N1CCC[C@H]1C(=O)N[C@@H](Cc1ccccc1)C(=O)O | i | nt | i | nt | i
SMILES | CHX counter | LmPK inhibitor | FBPA Giardia inh | NS1 inh | Shiga inhibitor
CN(C)Cc1ccccc1-c1ccc2ncnc(NC3CC3)c2c1 | nt | nt | i | nt | nt
Clc1ccc(CN2CCSCC2)cc1Cl | i | i | ? | i | i
Cc1cccc(C(=O)NC(=S)NNC(=O)c2cccs2)c1 | i | i | ? | i | 24.9
COc1ccccc1C1CC(=O)Oc2cc3c(cc21)OCO3 (stereo unspecified) | i | nt | 39.7µM | nt | i
C/C(=N\Nc1ccc(Cl)c(C(=O)O)c1)c1cccs1 | 32 | i | i | i | 90
COc1cccc(NC(=O)COC(=O)C2C3CC4OC(=O)C2C4C3)c1 (stereo unspecified) | 21 | i | i | i | i
Cc1nnc(Oc2ccccc2)c2ccccc12 | 24 | i | i | i | 47
CCOC(=O)Cn1c(=NC(=O)c2cccs2)sc2cc(C(=O)OC)ccc21 | 44 | i | i | i | 72
O=C(Nc1ccon1)c1sc2cc(Cl)ccc2c1Cl | i | i | nt | i | i
Cc1ccc(/C=C/C(=O)N2CCCC(C)C2)cc1 (stereo unspecified) | 64 | i | i | i | +
NC(=S)N/N=C\c1ccc(-c2cccc(Cl)c2Cl)o1 | i | i | i | i | i
CC1(C)CN=C(Nc2nc3ccccc3s2)S1 | 38 | i | i | i | 77
NCCNS(=O)(=O)c1ccc(N)cc1 | nt | nt | nt | i | nt
COc1ccc(Cc2nc3ccc(C(=O)NCC4COCCO4)cc3o2)cc1OC (stereo unspecified) | 34 | i | i | i | i
Fc1cccc(Nc2ncnc3c2cnn3-c2ccccc2)c1 | 30 | i | i | i | 80
CCn1nnnc1SCC(=O)Nc1nc2ccc(OC)cc2s1 | 25 | i | i | i | +
CCNC(=S)Nc1ccc(Cl)cc1 | i | i | i | i | i
CCOc1ccc(NC(=O)c2cccnc2Cl)c([N+](=O)[O-])c1 | i | i | i | i | i
Cc1ccccc1C(=O)Nc1cccc(-c2ccc3nncn3n2)c1 | i | i | i | nt | i
COC1c2ccccc2C(=O)N1Cc1ccc(F)cc1 (stereo unspecified) | i | i | i | i | i
CCC(CC)=NNC(=O)c1ccccc1OCc1ccc(F)cc1 | i | i | i | i | i
O=C(Cc1ccccc1)N/N=C/c1ccc(OC(=O)/C=C\c2ccco2)cc1 | 28.5 | i | i | i | 49.0
CC(C)(C)NC(=O)CN(Cc1ccc2c(c1)OCO2)C(=O)CCC(=O)Nc1nccs1 | 15 | ? | i | i | i
COc1ccc2[nH]c(N=Nc3ccccc3C)c(O)c2c1 | i | i | i | i | +
Cc1ccc(CS(=O)(=O)c2ccccc2-c2nnc(-c3ccc(Cl)cc3)o2)cc1 | i | i | i | i | i
CSc1nsc(/C=C/Nc2ccc(O)cc2C)c1C#N | 28 | i | 18µM | nt | i
N#C/C(=N\Nc1ccc(F)cc1)C(=N)N1CCCCC1 | 47 | i | i | i | 112
COC(=O)COc1ccc2c(c1)O/C(=C\c1ccco1)C2=O | 29.0 | i | i | i | 37.9
COc1cccc(OC)c1C(=O)Nc1ccccc1N1CCCCC1 | i | i | i | i | i
COc1cc(-c2nnc(SCc3cc(=O)oc4cc(C)ccc34)o2)cc(OC)c1OC | 29 | i | i | i | i
